This note sets out measurements from PubChem BioAssay (NCI).

This is part of a sample that, as a whole, favours compounds with a hit. Of some 83,000 tested, about 20% had one in any assay.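 Values shown are percent growth following 48 h exposure of cells in 96-well plates to a single concentration of compound; below 10 was considered active.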 Values without a mark were called inactive. The source made the active and inactive calls.

Some test systems named below: NCI-H23 lung; NCI-H322M lung; HOP-62 NSCLC; HOP-92 NSCLC; A549/ATCC NSCLC; 786-0 renal; COLO 205 colon; DU-145 prostate; K-562 leukemia; MALME-3M melanoma; MDA-MB-231 breast; RXF 393 renal; SF-268 CNS; SF-295 CNS; SF-539 CNS; UACC-257 melanoma; M14 melanoma; NCI-H460 lung; NCI-H522 lung.
What all share (assay): NCI-60 one-dose screen, 48 h (100 = growth as untreated, 0 = no growth, -100 = all killed)
Common to all, as to conditions: 10 µM unless noted

On to `c1ccc(C2NCCNC2c2ccccc2)cc1` (stereo unspecified), for which the growth in the experiment on NCI-H23 lung is 103%; with NCI-H322M lung, 100%; in the experiment on HOP-62 NSCLC, 98.7%; with HOP-92 NSCLC it was 93.6%; in the experiment with A549/ATCC NSCLC, 98.1%; in the experiment on 786-0 renal, 107%. Besides, the growth in the experiment with COLO 205 colon was 103%; in the experiment on DU-145 prostate, 104%; with K-562 leukemia it was 105%; in the experiment on MALME-3M melanoma, 111%; in the experiment on MDA-MB-231 breast it was 98.4%; in the experiment with RXF 393 renal, 120%. In addition, the growth is 101% with SF-268 CNS; 104% in the experiment on SF-295 CNS; 98.7% with SF-539 CNS; 99.6% in the experiment on UACC-257 melanoma; 102% in the experiment with M14 melanoma.

On to `O=C1Nc2ccc(Br)cc2C1=O`, for which the growth was 97.5% with NCI-H23 lung; 102% with NCI-H322M lung; 100% in the experiment on HOP-62 NSCLC; 102% in the experiment with NCI-H460 lung; 103% with HOP-92 NSCLC; 99.8% with NCI-H522 lung. Moreover, the growth was 109% in the experiment with 786-0 renal; 106% in the experiment on COLO 205 colon; 99.5% in the experiment on DU-145 prostate; 87.2% in the experiment with K-562 leukemia; 102% with MALME-3M melanoma; 96.7% in the experiment on MDA-MB-231 breast. The growth in the experiment with RXF 393 renal is 119%; with SF-268 CNS it was 93.6%; in the experiment on SF-295 CNS it was 99.1%; in the experiment with SF-539 CNS, 98.3%; in the experiment on M14 melanoma, 98.4%.

Take `CC(=O)N1CC(=O)NC1=S`: the growth is 98.3% in the experiment with NCI-H23 lung; 102% with NCI-H322M lung; 97.7% with HOP-62 NSCLC; 103% in the experiment on NCI-H460 lung; 102% with HOP-92 NSCLC; 92.2% in the experiment with NCI-H522 lung. Moreover, the growth in the experiment with A549/ATCC NSCLC is 94.9%; with 786-0 renal, 102%; in the experiment on DU-145 prostate it was 105%; in the experiment with K-562 leukemia, 97.4%; with MALME-3M melanoma, 95%; with MDA-MB-231 breast it was 98.3%. Also, the growth was 104% in the experiment on RXF 393 renal; 98.2% with SF-268 CNS; 102% with SF-295 CNS; 101% with SF-539 CNS; 90.4% in the experiment with UACC-257 melanoma; 95.1% in the experiment with M14 melanoma.

On to `O=[n+]1c2ccccc2n([O-])c2cc(Cl)ccc21`, for which the growth in the experiment on NCI-H23 lung is 91.3%; with NCI-H322M lung, 98.5%; in the experiment with NCI-H460 lung, 42.7%; with NCI-H522 lung, 72%; in the experiment with 786-0 renal, 32.1%; with COLO 205 colon, 76.5%. For the same compound, the growth was 94.9% in the experiment with DU-145 prostate; 45.3% in the experiment on K-562 leukemia; 85.1% in the experiment on MALME-3M melanoma; 87.6% with MDA-MB-231 breast; 28.1% in the experiment with SF-268 CNS; 63.5% with SF-295 CNS. Besides, the results for the growth in the experiment on SF-539 CNS, with UACC-257 melanoma and in the experiment with M14 melanoma were 53.1%, 80.7% and 104%, respectively.

In the case of `CC(C)(C)c1ccc(O)c(Br)c1`, the growth with NCI-H23 lung is 93.6%; in the experiment with NCI-H322M lung it was 101%; in the experiment with HOP-62 NSCLC, 107%; in the experiment with HOP-92 NSCLC it was 98.2%; in the experiment with NCI-H522 lung it was 119%; with A549/ATCC NSCLC, 107%. Also, the growth in the experiment on 786-0 renal is 100%; with COLO 205 colon, 105%; with DU-145 prostate it was 105%; in the experiment with K-562 leukemia, 120%; in the experiment on MALME-3M melanoma, 99.8%; in the experiment on MDA-MB-231 breast, 104%. Besides, the growth with RXF 393 renal was 91.2%; with SF-268 CNS it was 95.5%; in the experiment on SF-295 CNS, 95.8%; with SF-539 CNS, 102%; in the experiment with UACC-257 melanoma, 111%; with M14 melanoma it was 95.8%.

`CC12CCC(O)CC1=CCC1C2CCC2(C)C3=NN=CC3CC12` (stereo unspecified): the growth with NCI-H23 lung is 101%; in the experiment with NCI-H322M lung, 118%; with HOP-62 NSCLC, 101%; in the experiment on NCI-H460 lung, 125%; in the experiment on NCI-H522 lung it was 105%; in the experiment with A549/ATCC NSCLC, 104%. Moreover, the growth is 112% with 786-0 renal; 112% with COLO 205 colon; 122% with DU-145 prostate; 61.1% in the experiment with K-562 leukemia; 98% in the experiment with MALME-3M melanoma; 103% in the experiment on MDA-MB-231 breast. In addition, the growth in the experiment on RXF 393 renal is 102%; in the experiment with SF-268 CNS it was 105%; with SF-539 CNS, 106%; in the experiment on UACC-257 melanoma it was 103%; with M14 melanoma, 99.7%.

Consider `COc1ccc(C(Cn2ccnc2)Sc2ccc(Cl)c(Cl)c2)cc1` (stereo unspecified), for which the growth in the experiment with NCI-H23 lung was 82.8%; with NCI-H322M lung it was 91.3%; with HOP-62 NSCLC, 85.5%; with NCI-H460 lung, 78.2%; in the experiment on HOP-92 NSCLC, 50.7%; in the experiment on NCI-H522 lung it was 60.2%. Also, the growth with A549/ATCC NSCLC is 88.1%; with 786-0 renal, 77.8%; in the experiment with COLO 205 colon it was 87.6%; with DU-145 prostate it was 100%; with K-562 leukemia it was 56.2%; in the experiment with MALME-3M melanoma, 96.1%. The growth with MDA-MB-231 breast was 79.1%; in the experiment on SF-268 CNS it was 90.9%; with SF-539 CNS, 95.6%; in the experiment on UACC-257 melanoma, 92.1%; with M14 melanoma, 71.6%.

For `Cc1onc(-c2ccccc2)c1C(=O)N/N=C/c1cc(Cl)cc(Cl)c1O`, the growth with NCI-H23 lung was 53.2%; in the experiment with NCI-H322M lung it was 16%; in the experiment with HOP-62 NSCLC, 39.3%; with NCI-H460 lung it was 22.7%; in the experiment with HOP-92 NSCLC, 49.3%; in the experiment on NCI-H522 lung it was 28.7%. The growth is 21.9% with A549/ATCC NSCLC; 27.4% in the experiment on 786-0 renal; 16.9% with COLO 205 colon; 44.6% with DU-145 prostate; 29.4% in the experiment with K-562 leukemia; 34.4% in the experiment on MDA-MB-231 breast. For the same compound, the growth in the experiment with RXF 393 renal is 64.1%; in the experiment on SF-268 CNS it was 34.1%; in the experiment on SF-295 CNS, -5.54% (active); with SF-539 CNS, 16.5%; in the experiment on UACC-257 melanoma it was 17.4%; in the experiment with M14 melanoma, 14.3%.

As to `Cc1cc(=O)oc2cc(O)cc(O)c12`, the growth in the experiment on NCI-H23 lung was 107%; with NCI-H322M lung, 103%; in the experiment with HOP-62 NSCLC, 87.2%; with NCI-H460 lung it was 99%; in the experiment with HOP-92 NSCLC it was 100%; with NCI-H522 lung, 88.7%. Besides, the growth in the experiment with 786-0 renal is 98%; in the experiment on COLO 205 colon, 110%; in the experiment with DU-145 prostate it was 103%; in the experiment with K-562 leukemia, 102%; in the experiment on MALME-3M melanoma it was 90%; with MDA-MB-231 breast, 89.8%. Further, the growth in the experiment with RXF 393 renal is 114%; with SF-268 CNS, 97.7%; with SF-295 CNS it was 103%; in the experiment on SF-539 CNS it was 92.4%; with M14 melanoma, 102%.

For `CN1CCC(c2ccccc2)(c2ccccc2)C(=O)C1`, the growth in the experiment on NCI-H23 lung is 80.1%; in the experiment on NCI-H322M lung it was 87.6%; in the experiment on NCI-H460 lung, 98%; in the experiment with HOP-92 NSCLC, 89%; with NCI-H522 lung it was 75.4%; in the experiment with A549/ATCC NSCLC, 79.7%. Besides, the growth is 86.7% with 786-0 renal; 98.4% with COLO 205 colon; 102% in the experiment on DU-145 prostate; 65.6% with K-562 leukemia; 90.7% with MALME-3M melanoma; 95.7% in the experiment with RXF 393 renal. The growth with SF-268 CNS was 104%; with SF-295 CNS it was 85.8%; in the experiment on SF-539 CNS, 94.3%; with UACC-257 melanoma, 95%; in the experiment on M14 melanoma, 92.4%.
